In PubChem BioAssay AID1903 (Southern Research Specialized Biocontainment Screening …, 2009):
Among all 310,000 compounds or so, about 1,200 (0.39%) were called active. The rule behind the calls is not given here. The list is a sample of the results. Potency and affinity values are given separately.

target: Large T antigen (Simian virus 40) (UniProt P03070); assay: TAg ATPase/helicase activity blockers – biochemical (AID 1903); conditions: SV40 large T antigen ATPase/helicase inhibition assay; at 20 µM; active compounds read high
Sequence (P03070 whole entry, looked up): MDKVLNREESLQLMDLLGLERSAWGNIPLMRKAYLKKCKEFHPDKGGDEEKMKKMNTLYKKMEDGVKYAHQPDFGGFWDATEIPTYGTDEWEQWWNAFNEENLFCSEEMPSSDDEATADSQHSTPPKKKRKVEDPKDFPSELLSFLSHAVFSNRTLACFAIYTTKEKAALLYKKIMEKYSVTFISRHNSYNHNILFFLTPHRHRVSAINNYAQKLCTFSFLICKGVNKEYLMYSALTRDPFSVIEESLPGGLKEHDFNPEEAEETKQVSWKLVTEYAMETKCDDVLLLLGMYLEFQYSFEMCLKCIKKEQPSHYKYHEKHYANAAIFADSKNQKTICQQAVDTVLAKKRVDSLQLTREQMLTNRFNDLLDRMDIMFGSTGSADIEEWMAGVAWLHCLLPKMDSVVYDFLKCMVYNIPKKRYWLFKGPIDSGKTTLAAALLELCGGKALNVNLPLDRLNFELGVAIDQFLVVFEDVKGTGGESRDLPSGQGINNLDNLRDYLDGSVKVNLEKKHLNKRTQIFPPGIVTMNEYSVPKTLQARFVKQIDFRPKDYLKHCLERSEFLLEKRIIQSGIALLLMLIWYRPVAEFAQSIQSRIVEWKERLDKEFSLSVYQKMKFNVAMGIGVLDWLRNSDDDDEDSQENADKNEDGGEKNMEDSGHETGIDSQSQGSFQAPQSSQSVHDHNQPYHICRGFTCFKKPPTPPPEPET

inhibition, inactive:
O=C(NNc1c(Cl)cccc1Cl)c1c(F)cccc1Cl 9.15%
COC(=O)[C@@]12CCCN1[C@H](c1ccc(-c3ccc(F)cc3)cc1)[C@H]1C(=O)N(C)C(=O)[C@H]12 5.03%
Cc1ccc(S(=O)(=O)NC(=O)N(CCC#N)Cc2ccccc2)cc1 10.3%
CC(C)(C)/C(O)=C/c1nc2ccccc2oc1=O 29.2%
Cc1ccc(/C(O)=C/c2nc3cc(C)ccc3oc2=O)cc1 14.5%
COc1ccc(-c2nc(NC(=O)CSCCO)sc2C)cc1 22.1%
O=C1C(O)=C(O)C(=O)c2ccccc21 5.58%
O=S1(=O)N=C(SCCO)c2ccccc21 -3.68%
CCOc1ccc(NC(=S)N(CCN2CCOCC2)Cc2ccc3c(c2)CCCN3CC)cc1 18.7%
CCOC(=O)c1oc2cc(O)c(CC)cc2c(=O)c1-c1cscn1 7.73%
CCOC(=O)c1[nH]nc(-c2c(O)cc(C)cc2O)c1-c1csc(C)n1 6.85%
CCCc1cc(-c2[nH]ncc2-c2ccc(C(=O)OCC)o2)c(O)cc1O 18.2%
CCCc1cc2c(=O)c(-c3cscn3)c(C(=O)OCC)oc2cc1O 2.58%
CN(C)/C=C/C(=O)c1ccc(S(=O)c2ccccc2)cc1 (stereo unspecified) 12.1%
Cc1cc(/C=C2\NC(=S)NC2=O)c(C)n1-c1cccnc1 4.58%
Cc1cc(/C=C2/NC(=S)NC2=O)c(C)n1-c1cccnc1 5.09%
Cc1cc(/C=N\O)c(C)n1-c1ccncc1 7.77%
Cc1cc(/C=C2/NC(=O)NC2=O)c(C)n1-c1ccncc1 6.66%
COc1ccc2c(c1)CC/C(=C\c1ccc(OC)c(Cn3nc(C)cc3C)c1)C2=O 10.2%
CCCc1nc(-c2ccccc2)c(-c2ccc(OC)c(OC)c2)c(=O)[nH]1 3.66%
O=C(CSc1nnc(CNC(=O)c2cccs2)o1)NC1CCCC1 0.7%
Cc1ccc(C(=O)Cn2nnc(-c3ccccc3)n2)cc1 0.94%
O=C(CCS(=O)(=O)c1cccs1)Nc1ccc(C(=O)NC2CCN(Cc3ccccc3)CC2)cc1 16.1%
O=C(CSCc1c(Cl)cccc1Cl)Nc1ccccc1C(=O)N1CCOCC1 6.94%
CCOC(=O)c1sc(N)c(C(=O)Nc2ccccc2OC)c1C 25.6%
Cc1ccccc1-n1nnnc1SCC(=O)Nc1ccc(S(=O)(=O)N2CCCC2)cc1 -7.07%
COc1ccc2nc(-c3ccc(N)cc3)[nH]c2c1 25.1%
Nc1ccc(-c2nc3ccc([N+](=O)[O-])cc3[nH]2)cc1 1.62%
CC1CCN(C(=O)COC(=O)CSc2ccc(C(N)=O)cc2[N+](=O)[O-])CC1 18.6%
O=C1CCCN1CCNC(=S)Nc1ccccc1 1.29%
O=C1CCCN1CCCNC(=S)Nc1ccccc1 14.1%
COCCOC(=O)C1=C(C)NC(=O)NC1c1ccco1 (stereo unspecified) 13%
Cc1ccc(NC(=O)C(=O)C2C(=O)Nc3ccccc32)cc1 (stereo unspecified) 6.13%
O=C(Nc1ccc(F)cc1)C(=O)C1C(=O)Nc2ccccc21 (stereo unspecified) 16.2%
COc1ccc(CC(=O)NCC(=O)N/N=C/c2sccc2C)cc1 26.5%
N#Cc1ccc(/C=N/NC(=S)Nc2ccc(S(=O)(=O)N3CCOCC3)cc2)cc1 15.2%
Cc1ccc(S(=O)(=O)N2CCN(CC(=O)N/N=C\c3ccc(Cl)c([N+](=O)[O-])c3)CC2)cc1 19.6%
O=S(=O)(c1ccc(NC(=S)N/N=C/c2ccc(N3CCOCC3)cc2)cc1)N1CCOCC1 22.6%
Cc1ccc(S(=O)(=O)N2CCN(CC(=O)N/N=C\c3ccncc3)CC2)cc1 22%
CCCCN(C(=O)NC(=O)Nc1ccccc1C)S(C)(=O)=O 12%
COc1ccc(N2C(=O)CSC2c2cccc(F)c2)cc1 (stereo unspecified) 9.83%
CC1CC(C)(C)NC(=S)N1CCCC(=O)N1CCN(c2ccc(F)cc2)CC1 (stereo unspecified) 7.98%
CCOc1cc2c(cc1OCC)C(c1ccccc1OC)OC(=O)C2 (stereo unspecified) 2.26%
C(=N\Nc1nc2ccccc2[nH]1)/c1ccccc1 24.9%
COc1cc(/C=N\Nc2nc3ccccc3[nH]2)cc(OC)c1OC 22.4%
COc1ccc(/C=N/Nc2nc3ccccc3[nH]2)cc1OC 26.4%
COc1cc(/C=N\Nc2nc3ccccc3o2)cc(OC)c1OC 12.1%
COc1ccc(/C=N/Nc2nc3ccccc3o2)cc1O 28.6%
Cc1ccc(/C=N/Nc2nc3ccccc3[nH]2)s1 18.3%
COc1ccc(-c2noc(N3CCC(C(=O)NCCCN4CCCCC4)CC3)n2)cc1 11.4%
C/C(=N\NC(=O)c1c(Cl)c(C)nn1C)c1cccc(NC(=O)c2cccc(F)c2)c1 27.2%
O=C(Cc1ccccc1)NCC(=O)N/N=C/c1cccnc1 12.9%
O=C1Nc2ccc(S(=O)(=O)N3CCOCC3)c3cccc1c23 3.61%
CCOC(=O)C1=C(C)NC(=O)C(C(N)=O)C12CCCCC2 (stereo unspecified) 4.24%
CN(CCc1ccccn1)C(=O)CCC1CCCN(C(=O)CN2CCCCCC2)C1 (stereo unspecified) 16.4%
Cc1cccc(Nc2nc3c(S(=O)(=O)c4ccccc4)nnn3c3ccccc23)c1 8.95%
CCCN1C(=O)/C(=N\OCC(=O)NC23CC4CC(CC(C4)C2)C3)c2ccccc21 19.7%
COc1ccc(C2CC(=O)c3cnc(N4CCc5ccccc54)nc3C2)cc1OC (stereo unspecified) 6.12%
CCOC(=O)C(CC)n1nc(C)n2c(cc3sccc32)c1=O (stereo unspecified) 9.17%
Cc1cc(N)ccc1-n1c(C)ccc1C 15.8%
Cc1cc(N)ccc1N1CCCC1 11.3%
Cc1ccc(CNC(C)(C)CO)cc1 1.14%
Cc1nc(-c2ccccc2O)n(S(=O)(=O)N(C)C)n1 12.3%
CCN(C(=O)c1ccc(Cl)c([N+](=O)[O-])c1)c1ccccc1 4.72%
CCN(CC(=O)Nc1ccc(NC(C)=O)cc1)C(=O)c1ccc(NC2CC2)c([N+](=O)[O-])c1 9.29%
COCCNC(=O)C(=O)c1cc(C)n(-c2ccc([N+](=O)[O-])cc2)c1C 3.94%
CCN1C(=O)c2ccccc2Sc2ccc(C(=O)NCCCN3CCCCC3)cc21 10.1%
CCc1nnc(NC(=O)COc2ccc(N(C)S(=O)(=O)c3ccc(C)cc3)cc2)s1 4.23%
Fc1ccc(CNc2ccc(CNc3ncn[nH]3)cc2)cc1 19.6%
C=CCOc1ccc(CNc2ccc3[nH]c(=O)[nH]c3c2)cc1OC 13.7%
Oc1ccc(NCc2cccc(OCc3ccc(F)cc3)c2)cc1 29.3%
C=CCOc1cccc(CNCc2ccncc2)c1 8.06%
C=CCOc1cccc(CNc2cccc(C(=O)O)c2)c1 15.2%
C=CCOc1ccc(CNc2ccc(NC(=O)CCC)cc2)cc1OCC 18.3%
CNC(=O)COc1coc(CN2CCN(c3ccc(OC)cc3)CC2)cc1=O 21.7%
COc1ccc(-n2ccnc2SCC(=O)Nc2ccccc2)cc1 15%
CC(=O)c1ccc(N2CCN(C(=O)Cc3cccs3)CC2)cc1 1.64%
Cc1ccc2nc(C)c(C)nc2c1N 17.3%
Cc1ccc2cccnc2c1N 5.53%
Cc1cccc(-c2nnc(NC(=O)c3ccco3)s2)c1 8.94%
CN(c1ccc(F)cc1)S(=O)(=O)c1ccc2[nH]cc(C(=O)O)c(=O)c2c1 5.14%
COc1cccc(C(=O)Nc2c3c(nn2-c2ccc([N+](=O)[O-])cc2)CS(=O)(=O)C3)c1 3.72%
CCN(CC)S(=O)(=O)c1cccc(NC(=O)CSc2nnc(N)s2)c1 2.59%
CCN(CC)C(=O)CSc1nc2ccc(NC(=O)CSc3nnc(N)s3)cc2s1 5.67%
Cc1cccc(OCC(=O)NNC(=O)CCc2ccccc2)c1 15.5%
Nc1ccc(S(=O)(=O)NNC(=O)C(=O)NNc2ccccn2)cc1 11.5%
Cn1c(=O)c2c(nc(N3CCOCC3)n2CCSc2ncccn2)n(C)c1=O 12.4%
COc1cc(S(=O)(=O)Nc2ccc(C)cc2)ccc1N=Cc1c(C)[nH]n(-c2ccc(C)cc2)c1=O 2.78%
COc1cc(SC#N)ccc1N=Cc1c(C)[nH]n(-c2ccc(Cl)cc2)c1=O 17.5%
COc1ccccc1N=Cc1c(C)[nH]n(-c2ccc(C)cc2C)c1=O 27.4%
COc1cccc(N=Cc2c(O)n(-c3cccc(C)n3)c(=O)c3ccccc23)c1 18%
COc1cc(SC#N)ccc1N=Cc1c(C)[nH]n(-c2ccc(C)c(C)c2)c1=O 35.9%
COc1ccc(N=Cc2c(O)n(-c3cccc(C)n3)c(=O)c3ccccc23)c(OC)c1 13.7%
CCON1C(=O)CN(C(=O)OC)C1c1ccc(Cl)cc1Cl (stereo unspecified) 19.9%
Cc1ccccc1NC(=O)Cn1nnc2sc3c(c2c1=O)CC(C)(C)OC3 7.47%
O=C(Nc1ccc(S(=O)(=O)N2CCCCC2)cc1)C1CC(=O)N(Cc2ccccc2)C1 (stereo unspecified) 16.5%
